Screens from PubChem.
SW480 rereplic – induces DNA re-replication in SW480 colon adenocarcinoma cells | Potency, µM (top dose mostly 46.1 µM), most hits filed as activators | SW480 DNA re-replication, Hoechst DNA content imaging, 48 h | 340,000 tested, 1.8% active; note: nearly all actives have a fitted effect of over 55% in size
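Image-based read-out: total Hoechst fluorescence of nuclei (405 nm excitation, 500-530 nm emission), with hits raising the fraction of high-intensity nuclei. SW480 colon cells incubated 48 hr with compounds at 37 C.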
HT1080 IDH1KD tx – HT-1080 IDH1 knockdown cell toxicity (counter line); HT-1080 IDH1 knockdown viability, ATP luminescence, 48 h; Potency, µM (top dose mostly 46.1 µM), most hits filed as cytotoxic; 360,000 tested, 2% active
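In this qHTS, HT-1080 cells depleted of IDH1 are exposed for 48 h at 37 °C to compound titrations. Toxicity is scored from CellTiter-Glo luminescence, with DMSO as full viability and medium alone as none.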
MCF10A rerep – induces DNA re-replication in MCF 10a normal breast cells; AID 624296; MCF 10A DNA re-replication, Hoechst nuclear intensity, 48 h; Potency, µM (highest dose often 46.1 µM), actives largely listed as activators; 350,000 tested, 2.9% active; note: nearly all actives have a fitted effect of over 50% in size
KB-V1 cytotox – KB-V1 MDR subline cytotoxicity; KB-V1 MDR cells viability, CellTiter-Glo, 72 h; Potency, µM (doses to about 46.1 µM), actives largely listed as cytotoxic; AID 1347076; 400,000 tested, 3.4% active; note: nearly all actives have a fitted effect of over 60% in size
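qHTS viability screen in drug-selected KB-V1 MDR cells: 72 h compound treatment at 37 degrees C, ATP luminescence end point.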
HT1080-NT tox – kills 2HG-producing HT-1080-NT fibrosarcoma cells; HT-1080-NT fibrosarcoma viability, CellTiter-Glo ATP luminescence, 48 h; Potency, µM (highest dose often 46.1 µM), hits mostly cytotoxic; 360,000 tested, 1.6% active; AID 686970;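 note: NT is the 2HG producing partner of a matched IDH1 knockdown line; nearly all actives have a fitted effect of over 55% in size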
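Read-out is CellTiter-Glo luminescence after 10 minutes at room temperature, following 48 hours' compound treatment of HT-1080-NT cells (750 cells/well, RPMI, 5% FBS, 37 degrees C).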
KB-3-1 tox – kills parental KB-3-1 adenocarcinoma cells; KB-3-1 viability, CellTiter-Glo ATP luminescence, 72 h; Potency, µM (doses to about 46.1 µM), actives largely listed as cytotoxic; 400,000 tested, 1.4% active; AID 1347075; note: nearly all actives have a fitted effect of over 60% in size
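72 h, 37 °C compound treatment of KB-3-1 parental cells; CellTiter-Glo added, 10 min, luminescence read. Data corrected against DMSO-only plates and normalized before curve fitting.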
Large screens that a line does not name were inactive; ! = a repeat was not active. Shown are actives, neighbours in structure and some others; about 7.9% of the full set was active somewhere. Calls come from the whole dose curve; as a rule, active = well fitted curve in the direction sought with a large enough effect; inconclusive = small, poorly fitted or top-dose-only effect, or another doubt; inactive = no such curve, though single readings can be large; an effect the other way counts as inactive or inconclusive.

COc1cccc(NC(=O)CN(CCc2ccccc2)S(=O)(=O)c2ccc(Cl)cc2)c1	none (no result: SW480 rereplic, HT1080 IDH1KD tx, MCF10A rerep, HT1080-NT tox)
Cn1c(=O)n(CCCO)c(=O)c2c1nc1n2CCCN1Cc1ccccc1	none
O=S(=O)(Nc1ccc(N2CCCCC2)cc1)c1ccccc1	KB-V1 cytotox 21µM
COc1cc(/C=N/Nc2ccccn2)cc(OC)c1O	none
COCCCNC(=O)c1cc2c(=O)n3cccc(C)c3nc2n(C(C)C)c1=N	SW480 rereplic 2.8µM, MCF10A rerep inconclusive
CCOC(=O)c1cc(OC(=O)c2cccc(F)c2)n(-c2ccccc2)n1	none (no result: SW480 rereplic, HT1080 IDH1KD tx, MCF10A rerep, HT1080-NT tox)
COc1ccccc1NC(=O)CSc1ccc(-c2ccc(-n3ccnc3)cc2)nn1	KB-V1 cytotox inconclusive
O=C(CN1CCCC1)N/N=C/c1c(O)ccc2ccccc12	HT1080 IDH1KD tx 16µM, MCF10A rerep inconclusive, HT1080-NT tox inconclusive, KB-3-1 tox inconclusive
CC(C)OCCCn1c(SCC(N)=O)nc2c(sc3ccccc32)c1=O	none (no result: SW480 rereplic, HT1080 IDH1KD tx, MCF10A rerep, HT1080-NT tox)
CCOC(=O)c1sc2nccc(N(C)C)c2c1N=CNOCc1ccccc1	SW480 rereplic inconclusive, MCF10A rerep 21µM, KB-V1 cytotox 9.2µM, KB-3-1 tox inconclusive
CC1CCCN(S(=O)(=O)c2ccc3c(c2)n(C)c(=O)c(=O)n3C)C1 (stereo unspecified)	none
COc1cc(CO)c(OC)c([N+](=O)[O-])c1	MCF10A rerep inconclusive
Cc1nn(Cc2ccc(Cl)c(Cl)c2)c(C)c1NC(=O)c1cc(-c2ccc3c(c2)OCO3)on1	SW480 rereplic 16µM, HT1080 IDH1KD tx inconclusive, MCF10A rerep 5.8µM, HT1080-NT tox inconclusive, KB-3-1 tox inconclusive
O=S(=O)(CCS(=O)(=O)c1ccccc1)c1ccccc1	SW480 rereplic 16µM, HT1080 IDH1KD tx inconclusive, MCF10A rerep inconclusive
Cc1ccccc1OCC(=O)NCC(c1ccc(Cl)cc1)N1CCOCC1 (stereo unspecified)	KB-V1 cytotox inconclusive (no result: SW480 rereplic, HT1080 IDH1KD tx, MCF10A rerep, HT1080-NT tox)
COc1cc2cc(CNc3ccc(C)cc3)c(=O)n(CC(=O)Nc3ccc(C(C)C)cc3)c2cc1OC	none (no result: SW480 rereplic, HT1080 IDH1KD tx, MCF10A rerep, HT1080-NT tox)
Cc1cc(C(=O)CSc2n[nH]c(N)n2)c(C)n1-c1ccccc1	HT1080 IDH1KD tx inconclusive, MCF10A rerep inconclusive
COc1ccc(S(=O)(=O)N2CCC(C)CC2)cc1N(C)S(=O)(=O)c1ccccc1	SW480 rereplic inconclusive (no result: KB-V1 cytotox, KB-3-1 tox)
CC(=O)Nc1nonc1NC(=O)CSc1nc2ccccc2o1	SW480 rereplic 21µM
CCNC(=S)NNC(=O)c1cc(-c2cccc(C)c2)nc2ccccc12	HT1080 IDH1KD tx 6.3µM, KB-V1 cytotox inconclusive, HT1080-NT tox inconclusive, KB-3-1 tox inconclusive
COc1cc(/C=N/n2cnc3scc(-c4cccs4)c3c2=O)cc(OC)c1OC	SW480 rereplic inconclusive, HT1080 IDH1KD tx inconclusive, KB-V1 cytotox inconclusive, HT1080-NT tox inconclusive, KB-3-1 tox 4.6µM
CCCC(C)NNC(=O)c1cc2ccccc2[nH]1 (stereo unspecified)	none
CCOC(=O)c1ccc(NS(=O)(=O)c2cn(C)cn2)cc1	MCF10A rerep inconclusive
Cc1ccc([C@H]2C[C@@H](n3cc(C4CC4)nn3)[C@H](O)CN2CC2CCCCC2)cc1	KB-V1 cytotox inconclusive, KB-3-1 tox 21µM (no result: SW480 rereplic, MCF10A rerep)
Cc1ccc(NCc2nc3ccccc3n2CCOc2ccccc2)cc1	KB-V1 cytotox 23µM!, KB-3-1 tox 16µM!
COc1ccc(NC(=O)CC2C(=O)N(c3ccc(C)cc3)C(=O)N2Cc2ccc(C)cc2)cc1 (stereo unspecified)	none (no result: SW480 rereplic, HT1080 IDH1KD tx, MCF10A rerep, HT1080-NT tox)
Cc1nn2c(Nc3ccc(F)cc3)c3c(nc2c1-c1ccccc1)CCC3	KB-V1 cytotox inconclusive
O=C(Nc1ccc(F)cc1F)c1ccc2c(c1)[nH]c(=O)n2Cc1ccc(F)cc1	MCF10A rerep 5.8µM
